The list is not random: actives were taken first. Their share in the collection is about 2.9%.
PLC-gamma1 inh: inhibitors of human phospholipase C gamma1 | purified PLC-gamma1, fluorogenic substrate, fluorescence | inhibition, % at 12.2 µM | actives 0.84% (n = 370,000) | AID 720700
Target sequence (P19174 whole entry, looked up): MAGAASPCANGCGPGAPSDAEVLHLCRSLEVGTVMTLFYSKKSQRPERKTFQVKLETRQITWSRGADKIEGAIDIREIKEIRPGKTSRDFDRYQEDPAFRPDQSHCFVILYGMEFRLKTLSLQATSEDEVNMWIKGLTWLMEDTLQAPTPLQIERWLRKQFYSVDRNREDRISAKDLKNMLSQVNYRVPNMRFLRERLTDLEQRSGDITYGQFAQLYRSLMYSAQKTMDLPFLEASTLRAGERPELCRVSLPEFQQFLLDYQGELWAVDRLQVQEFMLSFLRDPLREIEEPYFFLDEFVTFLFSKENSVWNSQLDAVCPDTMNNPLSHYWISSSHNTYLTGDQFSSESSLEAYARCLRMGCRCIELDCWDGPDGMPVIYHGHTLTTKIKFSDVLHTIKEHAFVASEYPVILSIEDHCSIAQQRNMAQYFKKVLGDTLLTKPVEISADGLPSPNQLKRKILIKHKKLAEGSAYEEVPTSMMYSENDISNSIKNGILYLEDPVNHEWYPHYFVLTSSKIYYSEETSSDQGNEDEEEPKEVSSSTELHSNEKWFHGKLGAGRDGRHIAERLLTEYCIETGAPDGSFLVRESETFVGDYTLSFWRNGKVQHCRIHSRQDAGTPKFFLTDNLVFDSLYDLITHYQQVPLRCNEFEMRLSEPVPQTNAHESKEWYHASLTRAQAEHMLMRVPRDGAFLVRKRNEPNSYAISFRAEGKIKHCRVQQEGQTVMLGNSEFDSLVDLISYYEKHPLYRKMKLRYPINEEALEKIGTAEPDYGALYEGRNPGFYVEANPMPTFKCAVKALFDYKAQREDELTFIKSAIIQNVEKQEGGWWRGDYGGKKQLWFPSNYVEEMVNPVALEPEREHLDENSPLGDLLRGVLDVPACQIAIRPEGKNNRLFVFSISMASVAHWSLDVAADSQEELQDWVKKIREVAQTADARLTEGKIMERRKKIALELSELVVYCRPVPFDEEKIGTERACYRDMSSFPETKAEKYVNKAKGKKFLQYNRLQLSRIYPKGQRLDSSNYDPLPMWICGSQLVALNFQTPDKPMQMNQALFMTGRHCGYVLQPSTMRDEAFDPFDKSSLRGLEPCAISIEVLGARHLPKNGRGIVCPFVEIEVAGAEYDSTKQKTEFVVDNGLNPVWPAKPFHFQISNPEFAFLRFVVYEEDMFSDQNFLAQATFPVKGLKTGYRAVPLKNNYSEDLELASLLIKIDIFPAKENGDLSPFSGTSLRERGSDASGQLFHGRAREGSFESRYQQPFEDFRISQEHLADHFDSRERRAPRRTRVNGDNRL
KLK7 zymogen act: proKLK7 (human) activation, primary screen; P49862; purified proKLK7, EDANS-DABCYL substrate fluorescence; 100% is mature enzyme control, 0% vehicle; activation, % at 7 µM; actives 0.9% (n = 370,000); AID 652039;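 active means activation above the mean of all tested compounds plus 3 SD, computed per campaign excluding outliers beyond control limits, cut at about 13% in these data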
ADAM10 inh: ADAM10 inhibition, QFRET primary screen. O14672. recombinant ADAM10, EDANS/DABCYL FRET peptide cleavage, 3 h. inhibition, % at 7 µM. actives 0.62% (n = 370,000). AID 720582;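 active means inhibition above a per-campaign cutoff equal to the mean of compounds falling between control-based bounds plus 3 SD, cut at about 20% in these data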;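 further: 0% = DMSO wells while the 100% control is not disclosed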
ADAM17 inh: inhibitors of human ADAM17; P78536; recombinant ADAM17, EDANS/DABCYL FRET peptide cleavage; inhibition, % at 6.95 µM; actives 0.83% (n = 370,000);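 active means inhibition above the mean of compounds lying between control limits plus 3 SD, set per campaign, cut at about 8.5% in these data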;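 further: 0% = DMSO-only wells as the low control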
PLCb3 inh: inhibitors of human phospholipase C beta3; AID 720704; inhibition, % at 12.2 µM; Q01970; Purified PLC-beta3, fluorogenic substrate, fluorescence; actives 0.18% (n = 370,000); in the data active means inhibition above about 11%;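 further: 0% = median of compound wells on plate and 100% = full blocker control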
PLCg1 ctr: inhibits human PLC-gamma1 in PLC-beta3 counter-screen; shares compounds with PLC-gamma1 inh; purified PLC-gamma1, fluorogenic substrate, fluorescence; inhibition, % at 12.3 µM; actives 3.1% (n = 3,300)
PLCb3 confirm: human PLC-beta3 inhibition, confirmation | actives 1% (n = 3,300) | purified PLC-beta3, fluorogenic substrate fluorescence | AID 743261 | shares compounds with PLC-gamma1 inh | inhibition, % at 12.3 µM; in the data active means inhibition above about 11%
The depositor's hits bear a star; i = inactive; . = no result given. Unless noted, no stated cut-off is given here; in the data, active means inhibition above about 9.5%; inactive means the rest.

SMILES	PLC-gamma1 inh	KLK7 zymogen act	ADAM10 inh	ADAM17 inh	PLCb3 inh	PLCg1 ctr	PLCb3 confirm
C=CCOc1ccc(/C(O)=C2/C(=O)C(=O)N(CCCN3CCOCC3)C2c2ccccc2)cc1 (stereo not drawn)	11*	0	10	3	1	-4	-2
Cc1cc(C(F)F)n2nc(C(=O)Nc3ccc(S(=O)(=O)N4CCCCCC4)cc3)nc2n1	9.9*	0	-13	6	6	-4	-4
Cc1ccc2c(=O)[nH]c(Nc3nc(C)cc(-c4ccccc4)n3)nc2c1	11*	0	6	1	-4	-5	-2
Cc1ccc2c(c1)N(S(=O)(=O)c1ccc(CN3C(=O)c4cccnc4C3=O)cc1)CCO2	4	0	-5	0	-4	.	.
CC(=O)Nc1ccc(S(=O)(=O)N/N=C/c2ccc(C)s2)cc1	4	0	9	1	12*	-4	1
Cc1cccc(NC(=O)Nc2nc3ncccn3c2-c2ccccc2)c1	-329	12	-155	-35	-427	.	.
COc1ccc(C(=O)C2(C(=O)NC3CCCC3)CC(c3ccccc3C(F)(F)F)=NO2)cc1 (stereo not drawn)	-1	0	7	2	0	.	.
Cc1nn(CCOc2ccccc2)c(=O)n1-c1ccc(F)cc1	11*	0	-6	-6	0	-4	-2
CCC(=O)N[C@H]1CC[C@@H](CCn2cc(C3CC3)nn2)O[C@@H]1CO	5	0	0	0	0	.	.
COc1ccccc1C(=O)NC1CCCCN(Cc2ccc(Cl)cc2)C1=O (stereo not drawn)	0	1	0	-1	0	.	.
CCC(=O)Nc1cc(C(=O)OCC(=O)c2ccccc2Cl)ccc1C	13*	0	-2	3	-1	2	2
Cc1c(Br)c(O)c(Br)c2sc(=O)oc12	9.9*	0	1	-2	-10	-29	-35
Nc1ccc2oc(-c3ccc4nc[nH]c4c3)nc2c1	i	3	-141	-53	i	.	.
Cc1ccc(N(Cc2ccccc2F)S(C)(=O)=O)c(C)c1	0	0	-1	-2	2	.	.
CC(C)(C)C1CCC(C(=O)Nc2ccccc2)CC1 (stereo not drawn)	11*	-1	11	3	5	6	13*
CSCC[C@H](NC(=O)CCn1nnc2ccccc2c1=O)C(=O)O	11*	0	0	4	12*	6	8
Cn1c(SCC(=O)NCC2CCCO2)nnc1-c1ccc(S(=O)(=O)N2CCCC2)cc1 (stereo not drawn)	9.8*	0	10	3	-1	-8	-4
O=C1/C(=C/c2cccc([N+](=O)[O-])c2)Oc2cc(O)ccc21	-1	0	-14	-2	-10	.	.
COC(=O)C1=C(C)N(C)C(=NCc2cccc(C(F)(F)F)c2)NC1c1ccc(F)cc1 (stereo not drawn)	2	0	-1	-3	-2	.	.
COc1ccc(NC(=O)C2CCCN(S(C)(=O)=O)C2)cc1OC (stereo not drawn)	10*	0	8	6	-1	-5	-4
CCOCCCNC(=O)CN1CCN(S(=O)(=O)c2ccc3c(c2)CCC3)CC1	9.6*	0	-17	-2	-10	-6	-4
C[N+]1(C)CCC(OC(=O)C(O)(c2ccccc2)C2CCCC2)C1 (stereo not drawn)	10*	0	0	-6	5	-3	2
CC(C)Oc1ccc(C(=O)Nc2ccc([N+](=O)[O-])cc2)cc1	10*	1	7	-3	0	-3	-1
COc1cccc(C2c3c(-c4ccccc4)n[nH]c3C(=O)N2c2ccc(C(=O)O)cc2)c1 (stereo not drawn)	2	0	-2	-3	0	.	.
Cc1ccc(S(=O)(=O)N2CCCCC2)cc1C(=O)Nc1ccc(N2CCOCC2)cc1	12*	0	7	7	2	-6	-4
SMILES	PLC-gamma1 inh	KLK7 zymogen act	ADAM10 inh	ADAM17 inh	PLCb3 inh	PLCg1 ctr	PLCb3 confirm
Cc1cc(C)n(-c2nc3c(c(=O)[nH]c(=O)n3C)n2C(C)C)n1	5	0	4	8	14*	-6	-3
O=C(Cc1cn(Cc2ccccc2)c2ccccc12)Nc1ccc(Nc2cccnc2)cc1	4	0	9	5	-7	.	.
CCOC(=O)CC[C@@H]1CC[C@]2(CCCN(C(=O)c3ccno3)C2)O1	0	0	0	-1	2	.	.
CN1CCCCC(NC(=O)c2ccc3ccccc3c2)C1=O (stereo not drawn)	-2	0	-1	-2	4	.	.
COC(=O)C1=C(C)N(Cc2ccccc2C(F)(F)F)C(=NCc2cc(OC)c(OC)c(OC)c2)NC1c1cccc(C(F)(F)F)c1 (stereo not drawn)	0	0	-2	0	-1	.	.
CCCOP(=O)(c1ccc(N(C)C)cc1)C(O)c1ccccc1OC (stereo not drawn)	10*	0	2	-1	5	-1	1
COc1ccc(NC(=O)c2cc(-c3sc(NC(=O)c4ccccc4)nc3C)n(CCO)n2)cc1	-6	1	-19	-5	-10	.	.
O=C(NCc1ccco1)c1ccc(F)c(S(=O)(=O)N2CCCCC2)c1	0	0	3	-1	1	.	.
Cc1c(C2Nc3ccccc3C2C)[nH]c2ccccc12 (stereo not drawn)	-14	-1	-28	-8	-23	.	.
O=C(Cc1ccc(Cl)cc1)NC1CCCN(Cc2ccccc2F)C1 (stereo not drawn)	12*	0	7	0	-2	-3	2
COc1ccc(Br)cc1/C=N/n1c(COc2ccccc2)n[nH]c1=S	11*	0	9	3	-3	-49	-43
CC(C)(C)n1nnnc1C(c1ccccc1)N1CCN(C(=O)C2CCCO2)CC1 (stereo not drawn)	9.9*	1	6	2	4	-6	2
O=C(Nc1ccc(S(=O)(=O)N2CCCC2)cc1)Nc1ccc(F)cc1F	1	0	7	1	-6	.	.
Cc1nn(-c2ccccc2)c(C)c1NC(=O)c1cccs1	12*	0	2	5	2	-6	-3
C=CCN1[C@H](Cc2ccccc2)COc2cc(F)ccc2S1(=O)=O	2	-1	3	1	1	.	.
Cc1cnc(C(=O)OCC(=O)NCc2ccc3c(c2)OCO3)cn1	3	-1	9	0	11*	-3	-4
O=[N+]([O-])c1ccc(F)c(CN2CCN(c3ncc(Cc4ccccc4)cn3)CC2)c1	4	1	13	6	1	.	.
Cc1ccc(NC(=O)CSc2ccccc2)cc1S(=O)(=O)N1CCOCC1	12*	1	12	3	-2	-32	-3
CN(Cc1ccccc1)C(=O)COC(=O)COc1ccc(C#N)cc1	9.8*	0	-1	8	0	-4	1
CCCCn1c(=O)n(CC(=O)Nc2ccc(OC)c(Cl)c2)c(=O)c2c1nc(CO)n2CCC	9.7*	0	-12	-3	6	13*	7

Compound activity from PubChem.
